Test [1] has as its target Androgen receptor (Homo sapiens) (UniProt P10275). The experiment in a line: qHTS assay for small molecule antagonists of androgen receptor signaling (AID 588516; active = well fitted curve in the direction sought with a large enough effect in the signal ratio, with a control signal flat, not every such curve was filed as active; the % refers to the signal ratio; note: % is set by controls: 0 for no effect and ±100 for the full control effect). In a few lines:
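Antagonist-mode qHTS: inhibition of R1881 (10 nM)-driven beta-lactamase expression in GripTite HEK 293 cells is measured after 16 h; values are Hill-derived IC50s normalized between R1881 and DMSO wells.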
In general terms: qHTS replaces the single test concentration by a dilution series.

Test [2] has as its target Bile acid receptor (Homo sapiens) (UniProt Q96RI1). The experiment in a line: qHTS assay for small molecule antagonists of farnesoid X receptor signaling (AID 588526). Note: potency is the fitted concentration of half-maximal effect. The method, boiled down:
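Concentration-response titrations were fitted to the Hill equation for half-maximal inhibition and maximal response, with data normalised to 50 uM chenodeoxycholic acid and DMSO control wells. Cells: FXR-UAS-bla HEK293T, dialyzed FBS.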

Test [3] has the same target. The experiment in a line: qHTS assay for small molecule agonists of farnesoid X receptor signaling (AID 588527).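 Note: series mostly up to about 77 µM; 0% = vehicle basal and 100% = reference agonist.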 The conditions noted are these: HEK293T FXR-UAS-bla, beta-lactamase ratio, 16 h; activation: stronger effect = higher value. The method, boiled down: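 Quantitative HTS used FXR-UAS-bla HEK293T cells with 16 h compound incubation at 37 C. EC50 values came from concentration-response curves normalized to chenodeoxycholic acid.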

Test [4] addresses Glucocorticoid receptor (Homo sapiens) (UniProt P04150). The experiment in a line: qHTS assay for small molecule agonists of glucocorticoid receptor signaling (AID 588532; active = well fitted curve in the direction sought with a large enough effect in the signal ratio, with a control signal flat; the % refers to the signal ratio;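 note: 100% = dexamethasone at 0.1 µM and 0% = DMSO only wells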). The conditions noted are these: HeLa MMTV-bla, beta-lactamase ratio, agonist, 18 h; activation: stronger effect = higher value, percent of dexamethasone control, DMSO zero. The method, boiled down: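 Titration series, up to 92 uM, applied to GRE-bla HeLa cells for 18 h at 37 C. Detection by CCF4 FRET substrate after 2 h at RT.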

For test [5] the target is unchanged. The experiment in a line: qHTS assay for small molecule antagonists of glucocorticoid receptor signaling (AID 588533; active = well fitted inhibition curve with a large enough effect in the signal ratio, with a control signal flat, not every such curve was filed as active; the % refers to the signal ratio;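 note: cells stimulated with 2 nM dexamethasone as agonist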; note: potency is the fitted concentration of half-maximal effect). The method, boiled down:
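Antagonist-mode qHTS: compound titrations added to GRE-bla HeLa cells, then dexamethasone 2 nM final; 18 h, 37 C. CCF4 FRET fluorescence normalized to dexamethasone and DMSO; IC50 from Hill fit.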

Test [6] in a line: qHTS assay for small molecule antagonists of peroxisome proliferator-activated receptor delta signaling (AID 588535; active = well fitted inhibition curve with a large enough effect in the signal ratio, with a control signal flat, not every such curve was filed as active; the % refers to the signal ratio;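 for max response: cells co-treated with a PPAR-delta agonist as stimulator during compound exposure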). As to conditions: HEK293T PPARd-UAS-bla, beta-lactamase FRET ratio, 18 h; 460 nm channel. The method, boiled down: (§1)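 Reporter: UAS-bla under PPAR-delta response element, HEK293T host. Medium: 2% charcoal/dextran FBS. Dosing: titration, 18 hrs, 37 C. Detection: CCF4, 2 hrs RT, 405 ex/460 and 530 em.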

Test [7] has as its target Peroxisome proliferator-activated receptor delta (Homo sapiens) (UniProt Q03181). Described as above. In a few lines: as §1
The nature of test [8]: qHTS assay for small molecule agonists of retinoid X receptor alpha signaling (AID 588544). As to conditions: HEK293T RXRa-UAS-bla, beta-lactamase reporter, 18 h; 530 nm emission.
A short description of test [9]: qHTS assay for small molecule agonists of the antioxidant response element (ARE) signaling pathway (AID 651741; active = well fitted activation curve with a large enough effect in the signal ratio; the % refers to the signal ratio; note: potency is the fitted concentration of half-maximal effect; for activation: % of control where 0% means no effect). The method, boiled down:
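Compounds in DMSO are pinned onto HepG2 ARE-bla cells (2,000/well) that were preincubated 5 h; plates stay 16 h at 37 C, then beta-lactamase activity is detected with LiveBLAzer B/G substrate by fluorescence.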

Test [10] can be described thus: qHTS assay for small molecule activators of the human pregnane X receptor (PXR) signaling pathway (AID 720659; call rule not given here; note: 0% is about no effect).
In test [11] the target is Androgen receptor (Homo sapiens) (UniProt P10275). The experiment in a line: qHTS assay for small molecule agonists of androgen receptor signaling (AID 588515; active = well fitted curve in the direction sought with a large enough effect in the signal ratio, with a control signal flat; the % refers to the signal ratio; note: % is set by controls: 0 for no effect and ±100 for the full control effect). The conditions noted are these: AR-UAS-bla HEK293, beta-lactamase ratio, agonist 16 h; stronger effect = higher value. In a few lines: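 EC50 and efficacy came from Hill fits of titrations (up to 92 uM) normalized to 30 nM R1881 as 100% and DMSO as 0%. Compound exposure was 16 h at 37 C on AR-UAS-bla HEK293 cells, with a 405/460/530 nm CCF4 fluorescence read.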

Test [12] in a line: qHTS assay for small molecule activators of the nuclear factor-kappa B (NF-kB) signaling pathway (AID 651749; active = well fitted activation curve with a large enough effect in the signal ratio; the % refers to the signal ratio; note: series mostly up to about 77 µM; % of control where 0% means no effect). The conditions noted are these: NF-kB-bla ME-180 cells, beta-lactamase FRET ratio, 16 h; activation: stronger effect = higher value. In a few lines: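 Screening used 2,000 ME-180 reporter cells per well exposed to pinned compound (23 nL) or DMSO; after 16 hr at 37C, beta-lactamase expression under NF-kB control was assessed through FRET.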

Test [13] deals with Cytochrome P450 3A4 (Homo sapiens) (UniProt P08684). The experiment in a line: qHTS Assay for Inhibitors and Substrates of Cytochrome P450 3A4 (AID 884; active = well fitted curve in the direction sought with a large enough effect; an effect the other way counts as inactive or inconclusive; note: potency is the fitted concentration of half-maximal effect; nearly all actives have a fitted effect of over 50% in size). The method, boiled down:
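20 nM human CYP3A4 with 25 uM Luciferin-PPXE (at KM) in 200 mM KPO4, preincubated 10 min with compound; NADPH regeneration started a 60 min RT reaction. Luciferin detected by luminescence, normalized to 57 uM ketoconazole as full inhibition.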

For test [14] the target is unchanged. The experiment in a line: qHTS Assay for Activators of Cytochrome P450 3A4 (AID 885; active = well fitted curve in the direction sought with a large enough effect; an effect the other way counts as inactive or inconclusive; note: nearly all actives have a fitted effect of over 65% in size). In a few lines: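 Quantitative HTS format: compounds preincubated with 20nM human CYP3A4 and Luciferin-PPXE substrate at KM, reaction started by NADPH regeneration, stopped after 60 min, luciferase luminescence read 20 min later.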
The nature of test [15]: Cell Viability - LYMP2-001 (AID 921; active = well fitted curve in the direction sought with a large enough effect; an effect the other way counts as inactive or inconclusive;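 note: potency is the fitted concentration of half-maximal effect; cells exposed to compound for 24 h at 37 °C; nearly all actives have a fitted effect of over 70% in size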). In a few lines: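 qHTS, 1536-well; lymphoblastoid cells, 24 hr compound, 37 C; ATP by CellTiter-Glo, 30 min RT; luminescence; Hill-fit AC50.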

SMILES strings stand for the structures. “And” between values parts separate entries of the source, which are not always exact repeats. Equal values may be shown once. Results filed as inconclusive are left out. The source made the active and inactive calls. Unless noted, calls come from the whole dose curve.

Chain of Peroxisome proliferator-activated receptor delta (Homo sapiens) (Q03181 whole entry, looked up): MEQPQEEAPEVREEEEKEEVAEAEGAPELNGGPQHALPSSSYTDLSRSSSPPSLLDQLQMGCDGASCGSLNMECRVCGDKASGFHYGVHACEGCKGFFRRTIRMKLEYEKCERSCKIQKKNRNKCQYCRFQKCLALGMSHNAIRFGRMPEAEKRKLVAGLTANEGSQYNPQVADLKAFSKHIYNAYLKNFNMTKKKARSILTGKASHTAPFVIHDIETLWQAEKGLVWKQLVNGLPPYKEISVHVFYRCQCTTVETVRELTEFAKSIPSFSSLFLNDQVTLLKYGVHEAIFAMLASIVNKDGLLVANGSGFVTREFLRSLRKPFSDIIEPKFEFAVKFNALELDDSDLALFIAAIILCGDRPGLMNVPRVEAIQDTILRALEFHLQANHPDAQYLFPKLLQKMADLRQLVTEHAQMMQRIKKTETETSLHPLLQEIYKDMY
Chain of Bile acid receptor (Homo sapiens) (Q96RI1 whole entry, looked up): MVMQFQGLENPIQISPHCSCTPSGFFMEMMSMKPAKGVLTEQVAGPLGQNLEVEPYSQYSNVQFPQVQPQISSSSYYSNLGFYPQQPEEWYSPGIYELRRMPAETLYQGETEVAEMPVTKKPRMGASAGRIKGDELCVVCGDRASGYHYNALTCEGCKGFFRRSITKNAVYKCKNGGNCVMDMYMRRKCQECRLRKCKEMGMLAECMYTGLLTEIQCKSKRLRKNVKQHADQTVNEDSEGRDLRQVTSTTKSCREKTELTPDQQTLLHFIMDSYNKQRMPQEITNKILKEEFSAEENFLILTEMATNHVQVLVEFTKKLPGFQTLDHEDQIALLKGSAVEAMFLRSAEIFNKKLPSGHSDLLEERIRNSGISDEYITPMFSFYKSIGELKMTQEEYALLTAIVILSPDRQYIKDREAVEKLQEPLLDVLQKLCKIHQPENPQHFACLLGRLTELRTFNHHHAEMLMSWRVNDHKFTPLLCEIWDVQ
Chain of Glucocorticoid receptor (Homo sapiens) (P04150 whole entry, looked up): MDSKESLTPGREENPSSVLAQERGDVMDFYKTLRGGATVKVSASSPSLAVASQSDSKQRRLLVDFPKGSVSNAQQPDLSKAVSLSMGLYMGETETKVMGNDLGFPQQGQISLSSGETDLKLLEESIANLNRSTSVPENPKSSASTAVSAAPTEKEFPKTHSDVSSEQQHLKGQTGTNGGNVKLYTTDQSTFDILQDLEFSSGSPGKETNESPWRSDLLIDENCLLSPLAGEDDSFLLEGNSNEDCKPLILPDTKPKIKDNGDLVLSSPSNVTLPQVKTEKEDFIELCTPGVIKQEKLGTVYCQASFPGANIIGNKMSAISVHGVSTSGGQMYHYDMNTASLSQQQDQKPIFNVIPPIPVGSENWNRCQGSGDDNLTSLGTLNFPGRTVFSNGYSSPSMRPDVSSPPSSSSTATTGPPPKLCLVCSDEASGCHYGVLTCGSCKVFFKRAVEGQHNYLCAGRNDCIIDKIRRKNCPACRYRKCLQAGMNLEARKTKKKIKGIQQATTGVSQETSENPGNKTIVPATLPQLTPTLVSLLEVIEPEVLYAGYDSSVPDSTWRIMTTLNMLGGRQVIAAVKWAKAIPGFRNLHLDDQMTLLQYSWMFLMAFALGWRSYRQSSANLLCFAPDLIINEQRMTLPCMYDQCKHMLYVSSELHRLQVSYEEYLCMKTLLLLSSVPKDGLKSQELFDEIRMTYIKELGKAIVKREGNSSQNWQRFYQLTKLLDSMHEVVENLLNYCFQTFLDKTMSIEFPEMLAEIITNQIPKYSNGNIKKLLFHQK
Chain of Cytochrome P450 3A4 (Homo sapiens) (P08684 whole entry, looked up): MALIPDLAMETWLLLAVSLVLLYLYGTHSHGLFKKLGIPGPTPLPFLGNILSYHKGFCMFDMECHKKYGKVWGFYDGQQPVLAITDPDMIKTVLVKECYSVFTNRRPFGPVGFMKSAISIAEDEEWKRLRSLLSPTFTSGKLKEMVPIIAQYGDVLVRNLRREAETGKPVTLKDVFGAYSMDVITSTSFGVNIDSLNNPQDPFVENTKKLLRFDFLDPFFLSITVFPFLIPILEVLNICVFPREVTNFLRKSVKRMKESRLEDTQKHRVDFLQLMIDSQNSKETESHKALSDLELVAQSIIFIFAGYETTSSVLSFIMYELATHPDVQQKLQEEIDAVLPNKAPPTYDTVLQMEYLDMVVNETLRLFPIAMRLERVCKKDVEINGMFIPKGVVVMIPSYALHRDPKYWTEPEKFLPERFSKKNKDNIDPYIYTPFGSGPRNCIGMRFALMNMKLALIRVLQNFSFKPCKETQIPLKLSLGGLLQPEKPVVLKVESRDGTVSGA
Chain of Androgen receptor (Homo sapiens) (P10275 whole entry, looked up): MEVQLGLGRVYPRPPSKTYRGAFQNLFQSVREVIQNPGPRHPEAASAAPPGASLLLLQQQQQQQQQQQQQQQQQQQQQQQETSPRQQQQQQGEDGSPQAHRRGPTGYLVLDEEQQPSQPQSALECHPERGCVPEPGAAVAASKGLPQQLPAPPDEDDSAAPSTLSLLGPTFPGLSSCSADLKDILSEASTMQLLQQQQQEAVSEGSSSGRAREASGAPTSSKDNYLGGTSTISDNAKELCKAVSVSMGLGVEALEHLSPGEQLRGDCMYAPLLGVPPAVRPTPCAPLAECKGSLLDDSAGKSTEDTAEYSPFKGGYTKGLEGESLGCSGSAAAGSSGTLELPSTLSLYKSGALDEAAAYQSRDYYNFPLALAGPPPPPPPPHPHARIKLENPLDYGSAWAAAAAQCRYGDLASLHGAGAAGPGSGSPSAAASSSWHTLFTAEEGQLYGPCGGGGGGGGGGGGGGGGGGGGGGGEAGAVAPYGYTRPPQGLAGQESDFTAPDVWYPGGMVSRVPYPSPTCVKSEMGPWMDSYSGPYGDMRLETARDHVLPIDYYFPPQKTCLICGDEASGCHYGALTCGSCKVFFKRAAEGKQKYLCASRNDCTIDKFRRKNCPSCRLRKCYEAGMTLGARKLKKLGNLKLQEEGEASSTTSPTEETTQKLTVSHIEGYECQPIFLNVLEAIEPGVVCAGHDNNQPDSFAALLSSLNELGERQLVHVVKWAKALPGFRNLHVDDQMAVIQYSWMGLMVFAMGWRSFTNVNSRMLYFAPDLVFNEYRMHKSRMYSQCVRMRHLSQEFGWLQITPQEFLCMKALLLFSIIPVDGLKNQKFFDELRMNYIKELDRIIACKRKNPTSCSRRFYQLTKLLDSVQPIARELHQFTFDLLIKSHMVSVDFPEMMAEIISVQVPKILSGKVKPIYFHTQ

In the case of `CCOP(=O)(NC(C)C)Oc1ccc(S(C)=O)c(C)c1` (stereo not given), the Potency result in [1], in [2], in test [5], in test [7] and in test [9] was “inactive” throughout. In addition, the activation in test [3] was -0.691% (inactive); in test [4] it was -7.67% (inactive). Besides, the max response in test [6] was -19.9%; in test [8], 0.27%. For the same compound, the compound was classed as inactive in [10].

As for `COP(=O)(OC)Oc1ccc([N+](=O)[O-])cc1`, the activation in test [3] was 5.22% (inactive). Besides, the compound was classed as inactive in [10].

As for `Oc1ccc(C2(c3ccc(O)cc3)c3ccccc3-c3ccccc32)cc1`, the Potency in test [2] was 28.2 µM (active); in [5] it was 44.7 µM (active). Besides, the activation in test [4] is -14.6% (inactive).

On to `Nc1ccc([N+](=O)[O-])cc1Cl`, for which the activation in test [11] is -9.37% (inactive); in test [3] it was -2.5% (inactive); in test [4], -4.74% (inactive); in test [12], 0.235% (inactive). The Potency entry in test [2], in test [5], in test [7] and in test [9] was “inactive” in each case. Also, the max response in test [6] is -22.4%; in test [8], -7.96%. Moreover, the compound was called inactive in test [10].

As to `O=c1[nH]c2ccccc2c(=O)o1`, the Potency result in test [2], in test [5], in test [7] and in test [9] was “inactive” throughout. The values for the activation in test [3], in test [4] and in test [12] were 0.0754% (inactive), -0.7% (inactive) and -0.747% (inactive), respectively. The max response was 29.4% in test [6] and -6.9% in test [8]. Moreover, the result in test [10] was inactive.

As to `CNC(=O)Oc1ccc(N(C)C)c(C)c1`, the Potency entry in test [2] and in test [5] was “inactive” in each case. Moreover, the activation is 0.727% (inactive) in [3], -10.5% (inactive) in test [4] and -0.493% (inactive) in [12]. The max response is -23.4% in test [6] and -30.4% in [8]. Further, the Potency in [9] is 54.5 µM (active). Moreover, the result in [10] was inactive.

As to `COCC(=O)N(c1c(C)cccc1C)[C@H](C)C(=O)OC`, the Potency entry in test [2] is “inactive”. The activation in test [3] was 0.109% (inactive). For the same compound, in [8], the max response is -8.28%.

For the compound `CCNc1nc(NC(C)(C)C)nc(SC)n1`, the Potency result in [2], in test [5] and in [7] was “inactive” throughout. Also, the activation in test [3] was 4.27% (inactive); in test [4], 4.35% (inactive); in test [12], -1.56% (inactive). For the same compound, the results for the max response in test [6] and in test [8] were 44.7% and -0.223%, respectively.

For the compound `COC(=O)c1ccccc1S(=O)(=O)NC(=O)N(C)c1nc(C)nc(OC)n1`, the Potency result in test [2], in [5] and in test [7] was “inactive” in each case. The activation is 1.44% (inactive) in test [3] and -0.341% (inactive) in [12]. In addition, the results for the max response in test [6] and in [8] were -42.2% and -6.9%, respectively. Also, in test [10], the outcome was inactive.

On to `CCN(CC)c1nc(C)cc(OP(=S)(OC)OC)n1`, for which the values for the activation in [4] and in [12] were 19.3% (inactive) and 0.586% (inactive), respectively. The Potency result in test [5] and in test [7] was “inactive” in each case. In addition, the max response in test [6] amounted to 56.7%. The compound was called inactive in test [10].

For `c1cc[n+]2c(c1)-c1cccc[n+]1CC2`, the activation was 1.75% (inactive) in test [4] and -2.74% (inactive) in test [12]. For the same compound, the Potency result in [5] and in test [7] was “inactive” in each case. The max response in test [6] is 45.8%; in test [8], -27.8%. For the same compound, in test [9], the Potency is 8.63 µM (active).

Regarding `Clc1ccc([C@]2(Cn3cncn3)C[C@H](Br)CO2)c(Cl)c1`, the Potency entry in test [2], in [5], in test [7] and in test [9] was “inactive” in each case. Besides, the activation in [3] is 0.21% (inactive) and -0.946% (inactive); in [4], -7.37% (inactive) and -0.86% (inactive); in test [12], -1.6% (inactive) and -1.96% (inactive). The max response in test [6] is 7.61% and -41.8%; in test [8] it was -0.873% and 8.46%.

On to `Cc1c(F)c(F)c(COC(=O)C2C(/C=C(\Cl)C(F)(F)F)C2(C)C)c(F)c1F` (stereo not given), for which, in test [2], the Potency result was “inactive”. The activation is 0.0589% (inactive) in [3], 9.43% (inactive) in [4] and -3.24% (inactive) in test [12]. Besides, the max response in [6] was -17%; in test [8], -0.493%.

On to `C=CC1(C)OC(=O)N(c2cc(Cl)cc(Cl)c2)C1=O` (stereo not given), for which the Potency result in test [2], in [5] and in [7] was “inactive” each time. The activation in test [3] is -2.77% (inactive); in [4], -11.4% (inactive); in test [12], -0.261% (inactive). In addition, in [6], the max response was -9.9%.

On to `CN(C)c1nc(=O)n(C2CCCCC2)c(=O)n1C`, for which the Potency result in [2], in test [7] and in test [9] was “inactive” each time. For the same compound, the activation in test [3] was -1.35% (inactive). In addition, the max response in test [6] is 12.4%; in test [8], -8.9%. For the same compound, in [10], the compound was called inactive.

As for `CCOP(=O)(O)C(N)=O`, the Potency result in test [2], in test [5], in [7] and in [9] was “inactive” each time. Also, the figures for the activation in [3] and in test [4] were 3.28% (inactive) and 4.17% (inactive), respectively. Also, the max response is 57.5% in test [6] and -12.7% in test [8]. In addition, the compound was called inactive in [10].

As for `COc1ccc(C(O)(c2cncnc2)C2CC2)cc1` (stereo not given), the Potency result in test [2] is “inactive”. For the same compound, the activation in test [3] was -0.99% (inactive); in test [4], -6.63% (inactive). For the same compound, in [8], the max response is -7.16%. For the same compound, in test [10], the result was inactive.

Regarding `C=CC(=O)OCC(CO)(COC(=O)C=C)COC(=O)C=C`, the Potency is 7.94 µM (active) in [13]; 3.16 µM (active) in [15]; 22.4 µM (active) and 20 µM (active) in test [5]; 24.3 µM (active) in [9]. Further, the Potency result in [14] was “inactive”. Also, the activation in [3] was 1.06% (inactive).

As for `CCCCC(CC)C(=O)Cl` (stereo not given), the Potency entry in test [2], in test [5] and in test [7] was “inactive” throughout. The activation was -2.28% (inactive) in test [3], -0.757% (inactive) in test [4] and -0.95% (inactive) in test [12]. Besides, the figures for the max response in test [6] and in [8] were 9% and -20.2%, respectively. For the same compound, the compound was called inactive in [10].

Regarding `CCOP(OCC)OCC`, the Potency result in test [2] is “inactive”. The activation in test [3] is -1.35% (inactive); in test [12], -0.0576% (inactive). Also, the max response in test [8] was -0.591%. Moreover, in test [10], the compound was called inactive.

These data come from PubChem BioAssay (NCATS).
